The source of these data is PubChem BioAssay (EPA / NIEHS).

Assay [1] can be described thus: ACEA_ER_80hr: ACEA Biosciences xCELLigence Real-Time Cell Analysis on Estrogen Receptor Agonism for Proliferation (AID 2282667; active means hit-call score of the fitted dose curve at least 0.9, where 1 is the maximum). The settings on record: T47D proliferation, impedance (xCELLigence), 80 h. The essentials: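 Estrogen-driven proliferation is captured as electrode impedance in T47D cells 80 h after compound addition. Test articles ran at 8 concentrations, 1:4 dilutions from 100 uM final, in two replicate plates.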

Assay [2] can be described thus: APR_HepG2_CellCycleArrest_24hr: Apredica 24-hour HepG2 Assay for Cell Cycle Arrest (AID 2282905).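 Further: cell cycle arrest scored as ratio of 2N to 4N nuclear DNA content.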 The conditions noted are these: imaging, actives raise or lower the signal. A digest of the protocol:
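After 24 h exposure at 0.39–200 uM in 0.5% DMSO, fixed cells received Hoechst 33342 staining. Imaging quantified per-nucleus DNA content; gain or loss fitted against DMSO controls.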

Assay [3] in a line: APR_HepG2_NuclearSize_24hr: Apredica 24-hour HepG2 Assay for Nuclear Size (AID 2282907). The settings on record: high-content imaging, actives raise or lower the signal. A digest of the protocol: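 Nuclear size from Hoechst 33342-stained, formaldehyde-fixed HepG2 nuclei imaged by high-content microscopy, after 24 h dosing at ten concentrations from 0.39 to 200 uM in 0.5% DMSO; gain or loss relative to DMSO baseline.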

A short description of assay [4]: APR_HepG2_CellLoss_24hr: Apredica 24-hour HepG2 Assay for Cell Loss (AID 2282908).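 On AC50: fit in both directions so a hit may be cell loss or gain.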 The settings on record: high-content imaging. A digest of the protocol:
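Nuclei stained with Hoechst 33342 after formaldehyde fixation (3.7%) were imaged at 20x to count cells. Exposure lasted 24 hr, at ten concentrations from 0.39 to 200 uM in duplicate, with 0.5% v/v DMSO. Fit bidirectional, relative to DMSO.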

Assay [5] in a line: APR_HepG2_MicrotubuleCSK_24hr: Apredica 24-hour HepG2 Assay for Microtubule CSK Stabilty (AID 2282909). The settings on record: HepG2 microtubule cytoskeleton imaging, actives raise or lower the signal. The essentials: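 Fixed HepG2 cells were stained for alpha-tubulin and imaged after 24 hr exposure to ten concentrations spanning 0.39–200 uM in 0.5% DMSO. Signal change was fitted in both directions relative to DMSO; taxol was the positive control.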

The nature of assay [6]: APR_HepG2_MitoticArrest_24hr: Apredica 24-hour HepG2 Assay for Mitotic Arrest (AID 2282910). The settings on record: high-content imaging, actives raise or lower the signal. The essentials:
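HepG2, 24 hr dosing, 0.39–200 uM, 0.5% DMSO final. Formaldehyde-fixed, Triton-permeabilised, anti-phospho-histone H3 plus Hoechst. ArrayScan imaging at 20x; bidirectional fit vs DMSO baseline.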

Assay [7] can be described thus: APR_HepG2_MitoMembPot_24hr: Apredica 24-hour HepG2 Assay for Mitochondrial Membrane Potential (AID 2282911). The settings on record: imaging, actives raise or lower the signal. A digest of the protocol: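 Mitochondrial dye uptake (MitoTracker Red CMXRos, 250 nM, 30 min pre-fixation) in HepG2 after 24 hr compound exposure, 0.39–200 uM; ArrayScan images at 20x, activity fitted in both directions relative to DMSO.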

Assay [8] can be described thus: APR_HepG2_MitoMass_24hr: Apredica 24-hour HepG2 Assay for Mitochondrial Mass (AID 2282912). The conditions noted are these: high-content imaging, actives raise or lower the signal. The essentials:
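Endpoint is MitoTracker Red CMXRos (250 nM, 30 min, pre-fixation) intensity from 20x high-content imaging, nuclei located by Hoechst. Human HepG2 cells received ten concentrations from 0.39 to 200 uM in 0.5% DMSO for 24 hr, duplicate wells. Bidirectional fit relative to DMSO.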

Assay [9] can be described thus: APR_HepG2_CellCycleArrest_72hr: Apredica 72-hour HepG2 Assay for Cell Cycle Arrest (AID 2282914). The settings on record: high-content imaging, actives raise or lower the signal. The essentials:
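Using multiplexed high-content imaging, HepG2 nuclei stained with Hoechst 33342 (2 ug/mL) were analysed for DNA content after fixation and permeabilization. Treatment lasted 72 hr across 0.39–200 uM in duplicate with final DMSO 0.5% v/v; DMSO served as negative control.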

Assay [10] can be described thus: APR_HepG2_CellLoss_72hr: Apredica 72-hour HepG2 Assay for Cell Loss (AID 2282915). The settings on record: high-content imaging. The essentials:
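HepG2 cells exposed 72 h to compound at 0.39–200 uM (10 concentrations, duplicate) in 0.5% DMSO. Fixed with 3.7% formaldehyde and Hoechst 33342-stained. Imaged at 20x; nuclear count gives cell number, fitted bidirectionally versus DMSO.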

Assay [11] is described as follows: APR_HepG2_P-H2AX_72hr: Apredica 72-hour HepG2 Assay for H2AX Phosphorylation (AID 2282916).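 Further: phospho-histone H2A.x immunostain intensity per cell marking DNA damage.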 The settings on record: imaging, actives raise or lower the signal. A digest of the protocol: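 Phospho-histone H2A.x immunofluorescence, multiplexed with Hoechst and c-Jun, quantified by high-content imaging. Compounds applied to HepG2 for 72 h across ten concentrations (0.39–200 uM, 0.5% DMSO), in duplicate; DMSO baseline.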

Assay [12] is described as follows: APR_HepG2_MitoMembPot_72hr: Apredica 72-hour HepG2 Assay for Mitochondrial Membrane Potential (AID 2282917). The settings on record: imaging, actives raise or lower the signal. The essentials: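 HepG2 cells dosed 72 hr with compound at 0.39–200 uM in duplicate, 0.5% v/v DMSO final. Mitochondria stained with 250 nM MitoTracker Red CMXRos for 30 min before formaldehyde fixation, imaged by high-content fluorescence; bidirectional fit versus DMSO.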

Assay [13] in a line: APR_HepG2_MitoticArrest_72hr: Apredica 72-hour HepG2 Assay for Mitotic Arrest (AID 2282918). The conditions noted are these: high-content imaging, actives raise or lower the signal. A digest of the protocol: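 Using high-content imaging of fixed HepG2 cells, phospho-histone H3 signal was measured following a 72 hr incubation with ten-point compound dilutions up to 200 uM. DMSO served as the negative control and baseline for bidirectional curve fitting.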

Assay [14] is described as follows: APR_HepG2_MicrotubuleCSK_72hr: Apredica 72-hour HepG2 Assay for Microtubule CSK Stabilty (AID 2282919). The conditions noted are these: HepG2 microtubule cytoskeleton, high-content imaging, actives raise or lower the signal. The essentials: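 HepG2, 72 hr cmpd exposure, 0.39–200 uM (10 pts, duplicate), 0.5% DMSO. 3.7% formaldehyde fix, 0.5% Triton perm, anti-alpha-tubulin/Cy5 plus Hoechst. HCS fluorescence intensity; bidirectional fit vs DMSO baseline; taxol as positive control.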

Assay [15] in a line: APR_HepG2_P-H2AX_24hr: Apredica 24-hour HepG2 Assay for H2AX Phosphorylation (AID 2282920). The conditions noted are these: high-content imaging, actives raise or lower the signal. The essentials:
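Human HepG2 liver cells, treated 24 hr with test chemicals (0.39–200 uM, final DMSO 0.5% v/v), are fixed and co-stained for phospho-H2A.x and c-Jun with Hoechst. Imaged intensity is fitted in both directions against DMSO controls.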

A short description of assay [16]: APR_HepG2_StressKinase_72hr: Apredica 72-hour HepG2 Assay for Stress Kinase (AID 2282921). The settings on record: HepG2 stress kinase (phospho-c-Jun) imaging, actives raise or lower the signal. The essentials:
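Stress kinase signal is phospho-c-Jun immunofluorescence (1:500 primary, Cy3 secondary) in fixed, permeabilized human HepG2 cells imaged at 20x. Exposure lasted 72 hr over ten concentrations from 0.39 to 200 uM, 0.5% DMSO, in duplicate. Bidirectional fit versus DMSO.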

Assay [17] is described as follows: APR_HepG2_StressKinase_24hr: Apredica 24-hour HepG2 Assay for Stress Kinase (AID 2282922). The settings on record: HepG2 stress kinase (phospho-c-Jun) imaging, actives raise or lower the signal. The essentials:
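Read-out: phospho-c-Jun immunofluorescence (Cy3 secondary) quantified by high-content imaging at 20x, nuclei defined by Hoechst 33342. Human HepG2 liver cells dosed 24 hr, 0.39–200 uM, DMSO 0.5% v/v; gain or loss of signal fitted relative to DMSO.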

The nature of assay [18]: APR_HepG2_MitoMass_72hr: Apredica 72-hour HepG2 Assay for Mitochondrial Mass (AID 2282924).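 Further: MitoTracker Red CMXRos stain intensity per cell imaged as mitochondrial mass.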 The conditions noted are these: high-content imaging, actives raise or lower the signal. The essentials:
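Read-out: MitoTracker Red fluorescence intensity from automated imaging (20x, six fields per well) in human HepG2 liver cells. Dosing ran 72 hr, 0.39–200 uM, 0.5% DMSO; bidirectional curve fitting versus DMSO baseline.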

Assay [19] can be described thus: APR_HepG2_NuclearSize_72hr: Apredica 72-hour HepG2 Assay for Nuclear Size (AID 2282925). The conditions noted are these: high-content imaging, actives raise or lower the signal. The essentials: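 Read-out: nuclear diameter from Hoechst 33342 images (ArrayScan, 20x, six fields/well), via cell-cycle image analysis. HepG2 were dosed 0.39–200 uM for 72 hr in 0.5% DMSO. Bidirectional fit relative to DMSO.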

The nature of assay [20]: APR_HepG2_p53Act_24hr: Apredica 24-hour HepG2 Assay for p53 Activation (AID 2282913).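 Further: p53 protein immunofluorescence averaged per cell in HepG2 with Hoechst nuclei.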 The conditions noted are these: high-content imaging, actives raise or lower the signal. A digest of the protocol: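 Following 24 hr dosing of HepG2 at 0.39–200 uM, the cells undergo formaldehyde fixation, Triton permeabilization and multiplexed antibody labeling that includes p53 (Cy5). Signal from the imaging is referenced to DMSO solvent controls.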

Inconclusive results are not listed. Active and inactive are the calls of the source. How the source made its calls, unless noted: active means hit-call score of the fitted dose curve at least 0.9, where 1 is the maximum; inactive means score below 0.9.

In the case of `O=C(O)CO`, the compound was classed as inactive in assay [1].
Same read-out and setting: in the case of `OCc1c[nH]c2ccccc12` it was “inactive”.
For `c1ccc2c(c1)-c1cccc3c1c-2cc1ccccc13`, the compound was called inactive in assay [1], in assay [2], in [3], in assay [5], in assay [12] and in [13]. Also, the call in assay [14], in [15], in [16], in assay [17] and in assay [19] was inactive. Also, the AC50 in [4] was 5.87 µM (active); in assay [6], 15.5 µM (active); in assay [7], 70.4 µM (active); in assay [8], 8.67 µM (active); in assay [9] it was 2.38 µM (active); in assay [10], 7.58 µM (active). In addition, the AC50 in [11] and in assay [18] was 0.0391 µM (active) throughout.
As to `OC(O)(C(F)C(O)(O)C(F)(F)F)C(F)(F)F`, in assay [1], the compound was classed as inactive.
Consider `CCCCOC(=O)c1ccccc1`, for which the call in assay [1], in [2], in [3], in assay [4], in assay [5] and in assay [6] was inactive. In addition, the outcome in assay [7], in [8], in assay [20], in [10], in assay [11] and in [12] was inactive. In addition, the outcome in assay [13], in assay [14], in [15], in assay [16], in assay [17] and in assay [18] was inactive. For the same compound, in assay [19], the call was inactive.
`FC(F)=C(F)C(F)(F)C(F)(F)C(F)(F)C(F)(F)C(F)(F)C(F)(F)F`: the result in [1] was inactive.
On to `O=S1(=O)CCCO1`, for which the result in [1], in assay [2], in [3], in assay [4], in assay [5] and in assay [6] was inactive. The result in assay [7], in assay [8], in assay [20], in [9], in assay [10] and in assay [11] was inactive. The compound was classed as inactive in assay [12], in assay [13], in [14], in assay [15], in [16] and in assay [17]. Further, the outcome in assay [18] and in [19] was inactive.
In the case of `OCCC(F)(F)C(F)(F)C(F)(F)C(F)(F)F`, in [1], the call was inactive.
Regarding `Cn1cc[nH]c1=S`, the compound was classed as inactive in assay [1], in assay [2], in [3], in [4], in assay [5] and in assay [6]. The compound was classed as inactive in assay [7], in assay [8], in [20], in [9], in [10] and in assay [11]. Besides, the call in assay [12], in assay [13], in assay [14], in assay [15], in assay [16] and in assay [17] was inactive. Also, the result in [18] and in assay [19] was inactive.
`O=C(NO)C1(NS(=O)(=O)c2ccc(Oc3ccc(F)cc3)cc2)CCOCC1`: the result in [1], in assay [2], in [3], in assay [4], in assay [5] and in assay [6] was inactive. For the same compound, the result in assay [7], in [8], in assay [12], in assay [13], in [14] and in assay [15] was inactive. Besides, the call in assay [16], in assay [17], in [18] and in assay [19] was inactive. Further, the AC50 was 65.4 µM (active) in assay [10] and 100 µM (active) in assay [11].
On to `O=C(Cl)C(F)(F)C(F)(F)C(F)(F)C(=O)Cl`, for which the compound was classed as inactive in assay [1].
Same read-out and setting: in the case of `FC(F)(F)COC(OCC(F)(F)F)OCC(F)(F)F` it was “inactive”.
Turning to `CCCCCCCCCC`, the call in assay [1], in assay [2], in assay [3], in assay [4], in assay [5] and in [6] was inactive. Also, the compound was called inactive in assay [7], in [8], in [20], in assay [10], in assay [11] and in [12]. In addition, the compound was called inactive in [13], in [14], in assay [15], in [16], in assay [17] and in assay [18]. Besides, the outcome in assay [19] was inactive.

By AC50 is commonly meant the concentration at which the activity in the assay is half-maximal.
